Data as given in PubChem BioAssay (NCATS).
“And” between values parts separate entries of the source, which are not always exact repeats. Equal values may be shown once. Records with an inconclusive call do not appear. Entries that show only a call come without a potency. The source made the active and inactive calls. Unless noted, the call rests on the fitted dose curve.

Tests used:
[1] = molecular target: Bile acid receptor (Homo sapiens) (UniProt Q96RI1); test: qHTS assay for small molecule antagonists of farnesoid X receptor signaling (AID 588526)
How it was run: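 Concentration-response titrations were fitted to the Hill equation for half-maximal inhibition and maximal response, with data normalised to 50 uM chenodeoxycholic acid and DMSO control wells. Cells: FXR-UAS-bla HEK293T, dialyzed FBS.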

[2] = molecular target: Glucocorticoid receptor (Homo sapiens) (UniProt P04150); test: qHTS assay for small molecule agonists of glucocorticoid receptor signaling (AID 588532; active means well fitted curve in the direction sought with a large enough effect in the signal ratio, with a control signal flat; the % refers to the signal ratio); details: HeLa MMTV-bla, beta-lactamase ratio, agonist, 18 h; stronger effect = higher value; percent of dexamethasone control, DMSO zero
How it was run: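 MMTV-bla HeLa, beta-lactamase reporter; medium with 1% charcoal/dextran-stripped FBS; cpds up to 92 uM, 18 h, 37 C; CCF4 readout 460/530 nm; Hill fit → EC50, efficacy vs 0.1 uM dexamethasone = 100%.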

[3] = molecular target: Glucocorticoid receptor (Homo sapiens) (UniProt P04150); test: qHTS assay for small molecule antagonists of glucocorticoid receptor signaling (AID 588533; active means well fitted inhibition curve with a large enough effect in the signal ratio, with a control signal flat, not every such curve was filed as active; the % refers to the signal ratio;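 further: cells stimulated with 2 nM dexamethasone as agonist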)
How it was run: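 Antagonist-mode qHTS: compound titrations added to GRE-bla HeLa cells, then dexamethasone 2 nM final; 18 h, 37 C. CCF4 FRET fluorescence normalized to dexamethasone and DMSO; IC50 from Hill fit.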

[4] = molecular target: Peroxisome proliferator-activated receptor gamma (Homo sapiens) (UniProt P37231); test: qHTS assay for small molecule agonists of peroxisome proliferator-activated receptor gamma signaling (AID 588536; active means well fitted curve in the direction sought with a large enough effect in the signal ratio, with a control signal flat, not every such curve was filed as active; the % refers to the signal ratio)
How it was run: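 Ratiometric blue/green fluorescence (405 nm excitation; 460 and 530 nm emission) from CCF4-loaded HEK293 reporter cells serves as signal. Exposure to test compounds lasts 16 h at 37 C in medium containing 1% charcoal/dextran-treated serum.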

[5] = molecular target: Vitamin D3 receptor (Homo sapiens) (UniProt P11473); test: qHTS assay for small molecule antagonists of vitamin D receptor signaling (AID 588541);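 further: receptor activated by calcitriol during compound treatment; series mostly up to about 77 µM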
How it was run: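 VDR-UAS-bla HEK293T cells (2000/well, 2% charcoal-stripped FBS) were treated with titrated compounds plus 1-alpha,25-dihydroxyvitamin D3 (50 nM or 3 nM final) for 16 h at 37 C. CCF4 beta-lactamase fluorescence was read; Hill fits gave IC50.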

[6] = molecular target: Vitamin D3 receptor (Homo sapiens) (UniProt P11473); test: qHTS assay for small molecule agonists of vitamin D receptor signaling (AID 588543)
How it was run: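 Agonist-mode beta-lactamase reporter: HEK293T VDR-UAS-bla cells in charcoal-stripped 2% FBS, compound series 16 h 37 C, CCF4 2 h RT. EC50 from Hill fit, scaled against DMSO and 50 nM calcitriol control.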

[7] = qHTS assay for small molecule antagonists of peroxisome proliferator-activated receptor delta signaling (AID 588535; active means well fitted inhibition curve with a large enough effect in the signal ratio, with a control signal flat, not every such curve was filed as active; the % refers to the signal ratio;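 on max response: cells co-treated with a PPAR-delta agonist as stimulator during compound exposure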); details: HEK293T PPARd-UAS-bla, beta-lactamase FRET ratio, 18 h; 460 nm channel
How it was run: (§1)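 Reporter: UAS-bla under PPAR-delta response element, HEK293T host. Medium: 2% charcoal/dextran FBS. Dosing: titration, 18 hrs, 37 C. Detection: CCF4, 2 hrs RT, 405 ex/460 and 530 em.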

[8] = molecular target: Peroxisome proliferator-activated receptor delta (Homo sapiens) (UniProt Q03181); test: as above
How it was run: as §1

[9] = molecular target: Peroxisome proliferator-activated receptor gamma (Homo sapiens) (UniProt P37231); test: qHTS assay for small molecule antagonists of peroxisome proliferator-activated receptor gamma signaling (AID 588537; active means well fitted inhibition curve with a large enough effect in the signal ratio, with a control signal flat, not every such curve was filed as active; the % refers to the signal ratio;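 further: reporter cells co-stimulated with 50 nM rosiglitazone agonist during compound treatment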)
How it was run: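 We seeded GeneBLAzer HEK293 reporter cells at 3000 per well, allowed 6-6.5 h attachment at 37 C, then co-treated with test compound titrations and 50 nM rosiglitazone overnight (16 h). Inhibition was quantified from 460/530 nm emission ratios.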

Sequence of Peroxisome proliferator-activated receptor gamma (Homo sapiens) (P37231 whole entry, looked up): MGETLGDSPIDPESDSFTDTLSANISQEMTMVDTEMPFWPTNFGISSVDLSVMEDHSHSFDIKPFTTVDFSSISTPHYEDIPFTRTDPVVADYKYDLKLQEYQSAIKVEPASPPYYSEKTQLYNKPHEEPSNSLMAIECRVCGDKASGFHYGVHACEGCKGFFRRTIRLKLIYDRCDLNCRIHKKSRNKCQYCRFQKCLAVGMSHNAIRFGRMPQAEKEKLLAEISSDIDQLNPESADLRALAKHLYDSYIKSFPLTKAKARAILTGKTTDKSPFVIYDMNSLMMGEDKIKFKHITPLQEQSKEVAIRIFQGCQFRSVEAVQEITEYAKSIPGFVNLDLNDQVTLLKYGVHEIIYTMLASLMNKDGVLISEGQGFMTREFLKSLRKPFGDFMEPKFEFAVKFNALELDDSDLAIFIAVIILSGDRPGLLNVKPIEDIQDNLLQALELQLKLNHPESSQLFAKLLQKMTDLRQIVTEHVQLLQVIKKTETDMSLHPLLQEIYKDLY
Sequence of Glucocorticoid receptor (Homo sapiens) (P04150 whole entry, looked up): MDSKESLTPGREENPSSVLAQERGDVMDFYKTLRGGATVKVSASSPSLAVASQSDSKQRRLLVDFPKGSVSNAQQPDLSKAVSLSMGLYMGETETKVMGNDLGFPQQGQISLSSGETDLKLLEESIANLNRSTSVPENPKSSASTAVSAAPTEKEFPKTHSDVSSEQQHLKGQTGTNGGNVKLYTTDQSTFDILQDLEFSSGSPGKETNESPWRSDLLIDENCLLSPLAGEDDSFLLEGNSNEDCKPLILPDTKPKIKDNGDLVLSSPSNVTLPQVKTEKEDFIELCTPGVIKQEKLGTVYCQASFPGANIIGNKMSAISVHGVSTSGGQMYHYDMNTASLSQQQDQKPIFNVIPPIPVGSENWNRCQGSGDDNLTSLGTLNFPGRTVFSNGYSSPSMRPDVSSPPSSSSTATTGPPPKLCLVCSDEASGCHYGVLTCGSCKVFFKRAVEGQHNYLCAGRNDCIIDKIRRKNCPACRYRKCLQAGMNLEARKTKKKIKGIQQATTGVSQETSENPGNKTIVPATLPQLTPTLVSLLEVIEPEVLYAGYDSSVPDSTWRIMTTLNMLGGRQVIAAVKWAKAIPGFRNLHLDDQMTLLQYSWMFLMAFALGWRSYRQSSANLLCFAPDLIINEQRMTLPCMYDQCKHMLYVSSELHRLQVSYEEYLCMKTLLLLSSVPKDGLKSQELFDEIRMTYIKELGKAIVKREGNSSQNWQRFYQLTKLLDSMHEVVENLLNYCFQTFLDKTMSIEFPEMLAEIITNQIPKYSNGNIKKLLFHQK
Sequence of Vitamin D3 receptor (Homo sapiens) (P11473 whole entry, looked up): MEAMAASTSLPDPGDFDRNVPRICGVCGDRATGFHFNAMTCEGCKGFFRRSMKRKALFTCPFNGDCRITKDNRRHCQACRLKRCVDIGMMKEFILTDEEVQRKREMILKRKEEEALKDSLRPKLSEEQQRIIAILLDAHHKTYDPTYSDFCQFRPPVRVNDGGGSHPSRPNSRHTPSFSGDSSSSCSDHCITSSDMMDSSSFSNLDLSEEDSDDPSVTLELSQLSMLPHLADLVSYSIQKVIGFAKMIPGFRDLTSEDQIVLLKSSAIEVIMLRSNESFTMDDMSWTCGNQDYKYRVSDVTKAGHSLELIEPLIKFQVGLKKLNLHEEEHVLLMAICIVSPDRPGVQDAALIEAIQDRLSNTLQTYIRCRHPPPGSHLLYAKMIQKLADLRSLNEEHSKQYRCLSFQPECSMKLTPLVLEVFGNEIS
Sequence of Peroxisome proliferator-activated receptor delta (Homo sapiens) (Q03181 whole entry, looked up): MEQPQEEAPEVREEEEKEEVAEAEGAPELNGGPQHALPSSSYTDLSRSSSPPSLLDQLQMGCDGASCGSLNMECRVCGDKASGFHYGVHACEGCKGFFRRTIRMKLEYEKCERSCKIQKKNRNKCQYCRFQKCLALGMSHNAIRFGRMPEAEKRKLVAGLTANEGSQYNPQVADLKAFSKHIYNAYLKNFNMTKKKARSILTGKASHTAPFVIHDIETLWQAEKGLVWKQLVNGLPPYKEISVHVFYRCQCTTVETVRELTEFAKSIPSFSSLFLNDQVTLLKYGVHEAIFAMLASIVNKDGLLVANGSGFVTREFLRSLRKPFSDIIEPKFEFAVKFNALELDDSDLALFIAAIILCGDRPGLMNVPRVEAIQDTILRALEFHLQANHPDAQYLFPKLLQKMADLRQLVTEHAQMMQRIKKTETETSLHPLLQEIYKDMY
Sequence of Bile acid receptor (Homo sapiens) (Q96RI1 whole entry, looked up): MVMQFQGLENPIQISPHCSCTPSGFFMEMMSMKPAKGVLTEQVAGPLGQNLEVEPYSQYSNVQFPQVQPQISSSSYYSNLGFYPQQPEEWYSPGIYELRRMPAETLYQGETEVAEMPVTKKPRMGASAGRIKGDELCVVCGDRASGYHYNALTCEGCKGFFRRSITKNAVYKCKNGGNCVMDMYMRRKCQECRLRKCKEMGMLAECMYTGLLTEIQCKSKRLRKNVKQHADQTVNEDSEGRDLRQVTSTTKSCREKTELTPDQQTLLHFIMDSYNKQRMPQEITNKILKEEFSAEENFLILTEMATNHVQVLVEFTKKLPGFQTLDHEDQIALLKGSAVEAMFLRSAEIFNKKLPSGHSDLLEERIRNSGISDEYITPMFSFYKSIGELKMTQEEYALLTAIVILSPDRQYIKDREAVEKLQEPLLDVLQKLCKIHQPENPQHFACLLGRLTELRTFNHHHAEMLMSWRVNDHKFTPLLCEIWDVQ

Structure (SMILES) | outcome [1] | activation [2] | outcome [3] | outcome [4] | outcome [5] | outcome [6] | max response [7] | Potency [8] | outcome [9]
CCC(C)(C)C | inactive | -3.95% (inactive) | inactive | inactive | inactive | inactive | – | – | –
O=Cc1cccc(Br)c1 | inactive | -2.28% (inactive) | – | inactive | inactive | inactive | 21.9% | inactive | –
C1CCOC1 | inactive | 0.528% (inactive) | inactive | inactive | inactive | inactive | – | – | –
Cc1ccc(C)o1 | inactive | -6.27% (inactive) | – | inactive | inactive | inactive | -8.16% | inactive | –
Cc1ccc(C)c(O)c1 | inactive | 4.8% (inactive) | – | inactive | inactive | inactive | 7.19% | inactive | –
C/C=C1\CC2C=CC1C2 (stereo not drawn) | inactive | 1.02% (inactive) | inactive | – | inactive | – | -0.443% | – | inactive
CCOCCO | inactive | -1.34% (inactive) | inactive | – | inactive | inactive | – | – | –
O=C(O)c1ccc(CO)o1 | inactive | -2.95% (inactive) | – | inactive | inactive | inactive | – | – | –
CC(C)CCOC(=O)/C=C/c1ccccc1 | inactive | -0.0444% (inactive) | – | inactive | – | inactive | 17.3% | – | –
O=C(O)c1ccccc1[N+](=O)[O-] | inactive | 7.49% (inactive) | inactive | – | inactive | inactive | – | – | inactive
CCCCC(C=O)CC (stereo not drawn) | inactive | -0.985% (inactive) | inactive | – | inactive | inactive | -2.18% | – | –
CCCCCCCCCCCCC1CO1 (stereo not drawn) | inactive | 0.241% (inactive) | – | inactive | – | – | -13.1% | inactive | inactive
Cc1cc([N+](=O)[O-])ccc1N | inactive | -2.44% (inactive) | inactive | inactive | – | inactive | – | – | inactive
CCCCCO | inactive | 4.01% (inactive) | – | – | inactive | inactive | -5.82% | inactive | –
O=CNc1ccccc1 | inactive | -0.553% (inactive) | – | inactive | inactive | inactive | – | – | inactive
CCCCC=O | inactive | -0.364% (inactive) | inactive | – | inactive | inactive | – | – | –
CC#N | inactive | -2.4% (inactive) | – | – | – | – | 21.5% | inactive | –

Structure (SMILES) | outcome [1] | activation [2] | outcome [3] | outcome [4] | outcome [5] | outcome [6] | max response [7] | Potency [8] | outcome [9]
NC(N)=S | inactive | 1.8% (inactive) | inactive | inactive | inactive | inactive | – | – | inactive
Nc1c(Cl)cc(Cl)cc1Cl | inactive | – | inactive | inactive | inactive | inactive | 1.78% | inactive | inactive
Nc1nc2ccccc2[nH]1 | inactive | 0.673% (inactive) | – | inactive | inactive | inactive | – | – | inactive
Nc1nc(-c2ccccc2)cs1 | inactive | 1.27% (inactive) | – | inactive | inactive | inactive | -2.19% | inactive | –
Cc1ccc(CO)cc1 | inactive | -5.3% (inactive) | – | inactive | inactive | inactive | 17.6% | inactive | inactive
CC=O | inactive | -2.95% (inactive) | inactive | inactive | inactive | inactive | 23.9% | – | –
C=CCCCCCC | inactive | 7.84% (inactive) | inactive | inactive | – | inactive | – | – | inactive
CCCCC/C=C/C=C/C=O | inactive | -3.04% (inactive) and 0.369% (inactive) | – | inactive | – | inactive | 16.5% | – | –
CC(=O)Nc1ccc(N)cc1 | inactive | 1.17% (inactive) | inactive | inactive | inactive | inactive | – | – | inactive
CCC(=O)/C=C/C1C(C)=CCCC1(C)C (stereo not drawn) | inactive | -2.65% (inactive) | – | inactive | inactive | inactive | 2.01% | inactive | inactive
COc1cccc(N)c1 | inactive | 1.73% (inactive) | inactive | – | inactive | inactive | – | – | –
C=C(C)C(=O)OCCCCCCCCCC | inactive | 8.77% (inactive) | inactive | inactive | inactive | inactive | – | – | inactive
FC(F)(F)c1ccccc1Cl | inactive | 6.11% (inactive) | – | inactive | inactive | inactive | 25.6% | – | inactive
Oc1cccc(Nc2ccccc2)c1 | inactive | -7.34% (inactive) | inactive | inactive | – | – | – | – | –
CC1CCC2CC1C2(C)C (stereo not drawn) | inactive | -2.14% (inactive) | inactive | inactive | – | – | – | – | inactive
O=C1C=CCCC1 | inactive | – | – | inactive | – | – | -11% | – | –
C=CCOC(=O)CCCCCCCC | inactive | – | – | inactive | – | inactive | – | – | inactive
